Measurements from PubChem BioAssay AID2690 (NMMLSC, 2010).
Screen size: about 330,000 compounds; about 590 (0.18%) were called active.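 Rule for the calls: active = superoxide response under a set limit, about three screen SD below normal (cut at about 65% in these data); inactive = the rest.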 Only a selection was taken, and actives are over-represented in it overall.

Test: reduction of superoxide in aged yeast, primary screen, HTS (AID 2690);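 note: yeast aged for seven days with compound at 30 °C before DHE staining; 100% = average MFI of all compound-treated wells on the plate with controls excluded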
Conditions: S. cerevisiae aged cells, superoxide DHE fluorescence; at 10 µM; hits give low values
In the case of `CCCCCCn1cc(C(=O)O)c(=O)c2cc(F)c(N3CCCCC3)cc21`, the superoxide response (% of plate mean) is reported as 91.2% (inactive). In the case of `COc1cccc(NC(=S)NCCCN2CCOCC2)c1`, the superoxide response (% of plate mean) is reported as 96.1% (inactive). For `COc1ccc(-c2cc(C(=O)N(C)Cc3ccc(OC)c(OC)c3OC)c3ccccc3n2)cc1OC`, the superoxide response (% of plate mean) was 96.5% (inactive). For `Cc1nc([N+](=O)[O-])cn1CC(=O)Nc1ccc(Cl)cc1`, the superoxide response (% of plate mean) was 104% (inactive). For `Cc1cc(NC(=O)CN2C(=O)NC(CCc3ccccc3)C2=O)no1` (stereo not given), the superoxide response (% of plate mean) was 82.4% (inactive). With `COc1cc(C(=S)N2CCOCC2)cc(OC)c1OC(=O)c1cc([N+](=O)[O-])c(C)c([N+](=O)[O-])c1` the superoxide response (% of plate mean) was 113% (inactive). With `COCCN(C(=O)CCC(=O)Nc1nccs1)C(C(=O)NC(C)(C)C)c1ccc(Cl)cc1` (stereo not given) the superoxide response (% of plate mean) was 87.1% (inactive). With `Cc1ccc(NC(=O)Cn2nc(C)c3ccccc3c2=O)c(C)c1` the superoxide response (% of plate mean) was 54.4% (active). With `C/C(CC(=O)NC(C)(C)C)=N\NC(=O)c1ccco1` the superoxide response (% of plate mean) was 92.3% (inactive). With `COC(=O)c1ccc(NC(=O)CSc2nncc3ccc(OC)c(OC)c23)cc1` the superoxide response (% of plate mean) was 119% (inactive). In the case of `CCOC(=O)c1c(C)nn(-c2ncccc2NC(=O)CCC(=O)O)c1C`, the superoxide response (% of plate mean) is reported as 122% (inactive). For `COc1ccc(CCNC(=O)c2ccccc2-c2ccccc2C(=O)O)cc1OC`, the superoxide response (% of plate mean) was 57.2% (active). For `Cc1ccc(NC(=O)CN2CCC3(O)CCCCC3C2c2ccc3c(c2)OCO3)c(C)c1` (stereo not given), the superoxide response (% of plate mean) was 95% (inactive). With `Cc1c(C(=O)OCC(=O)N(CCC#N)c2ccccc2)oc2c1ccc1ccccc12` the superoxide response (% of plate mean) was 86.3% (inactive). For `O=C(O)CC/C(=N\NC(=O)c1ccc(F)cc1)c1ccc(Br)cc1`, the superoxide response (% of plate mean) was 97.4% (inactive). With `COc1cccc(NC(=O)[C@H](Cc2c[nH]c3ccccc23)NC(=O)[C@@H]2Cc3ccccc3CN2)c1` the superoxide response (% of plate mean) was 113% (inactive). In the case of `N=C1C(=O)OCC1c1ccccc1NC(=O)CN1CCCCC1` (stereo not given), the superoxide response (% of plate mean) is reported as 110% (inactive). With `CCC(=O)N(C)C(c1ccccc1Cl)c1nnnn1-c1c(C)cccc1C` (stereo not given) the superoxide response (% of plate mean) was 107% (inactive). With `NC(=O)CSc1c[nH]c2ccccc12` the superoxide response (% of plate mean) was 97.2% (inactive). In the case of `O=[N+]([O-])c1cc(S(=O)(=O)Nc2cccc(Cl)c2)ccc1N=Nc1c(O)[nH]c2ccccc12`, the superoxide response (% of plate mean) is reported as 91.3% (inactive). For `Cc1cccc(OCC(=O)OCC(=O)Nc2ccc(Cl)cn2)c1`, the superoxide response (% of plate mean) was 99.9% (inactive). With `OC(c1nc2ccccc2[nH]1)C(O)C(O)C(O)c1nc2ccccc2[nH]1` (stereo not given) the superoxide response (% of plate mean) was 59.9% (active). For `Cc1cccc(CN2CCC(CNC(=O)Nc3ccc(F)c(Cl)c3)CC2)c1`, the superoxide response (% of plate mean) was 92.6% (inactive). With `CC[C@]12c3[nH]c4cc(CCC(=O)N(C)C)ccc4c3CCN1C(=O)[C@@H](CC(=O)NCC13CC4CC(CC(C4)C1)C3)C[C@@H]2C(=O)N1CCN(C(=O)C2CC2)CC1` the superoxide response (% of plate mean) was 120% (inactive). For `CC(=O)c1c(C)c[nH]c1C`, the superoxide response (% of plate mean) was 90.3% (inactive). In the case of `O=C(O)c1ccccc1-c1ccccc1C(=O)NCCc1ccccc1`, the superoxide response (% of plate mean) is reported as 108% (inactive). For `O=C(NCC1CCN(Cc2ccccc2Cl)CC1)Nc1cccc(Cl)c1`, the superoxide response (% of plate mean) was 103% (inactive). In the case of `COc1cc(NS(=O)(=O)c2ccc(NC(=O)CN3C(=O)c4ccccc4C3=O)cc2)ncn1`, the superoxide response (% of plate mean) is reported as 87.5% (inactive). For `CCn1nccc1C(=O)Nc1ccc(S(=O)(=O)NC23CC4CC(CC(C4)C2)C3)cc1`, the superoxide response (% of plate mean) was 114% (inactive). For `Cc1cc(=O)n(C)c(=O)n1CCCNc1ccccc1`, the superoxide response (% of plate mean) was 84.6% (inactive). For `O=C(NCCCNC(=O)NC1CCCCC1)NC1CCCCC1`, the superoxide response (% of plate mean) was 106% (inactive). With `CC1(C(=O)NCCc2c[nH]c3ccccc23)C=CC2(CCCCC2)N1C(=O)c1ccccc1` (stereo not given) the superoxide response (% of plate mean) was 93.9% (inactive). For `CN(C)c1ccc(/C=N/NC(=O)C(O)c2ccc(Br)cc2)cc1` (stereo not given), the superoxide response (% of plate mean) was 110% (inactive). With `O=C(NC(=S)Nc1ccccc1N1CCCCC1)c1ccc(F)cc1` the superoxide response (% of plate mean) was 98.2% (inactive). With `O=C(Nc1ccccc1C(=O)N1CCCCCC1)c1ccccc1Cl` the superoxide response (% of plate mean) was 106% (inactive). For `Cc1ccccc1N1CCN(S(=O)(=O)c2ccc3ccccc3c2)CC1`, the superoxide response (% of plate mean) was 95.3% (inactive). In the case of `CCc1ccc(-c2nc(SCC(=O)NC3CCCC3)n[nH]2)cc1`, the superoxide response (% of plate mean) is reported as 109% (inactive). For `O=C(Oc1c(-c2ccco2)oc2ccccc2c1=O)c1cccnc1`, the superoxide response (% of plate mean) was 104% (inactive). For `COc1ccc(CN(C)C(=O)Cc2c[nH]c3ccccc23)c(OC)c1OC`, the superoxide response (% of plate mean) was 99.6% (inactive). In the case of `NS(=O)(=O)c1ccc(NC(=O)/C=C/c2ccccc2Cl)cc1`, the superoxide response (% of plate mean) is reported as 92.5% (inactive). With `CCc1noc(C)c1C(=O)Oc1ccc(N(C)S(=O)(=O)c2ccc(C)c(C)c2)cc1` the superoxide response (% of plate mean) was 103% (inactive). With `O=C(COC(=O)CCCNC(=O)c1ccc(Cl)cc1)Nc1cc(Cl)ccc1Cl` the superoxide response (% of plate mean) was 98.1% (inactive). For `Cc1cc(CNC(=O)C2CCC(=O)N(CCc3ccc(Cl)cc3)C2)no1` (stereo not given), the superoxide response (% of plate mean) was 101% (inactive). In the case of `COC(=O)CNC(=O)c1ccc(OC2CCN(C(=O)C3CC3)CC2)cc1`, the superoxide response (% of plate mean) is reported as 64% (active). For `CN(C)C1=NC[C@H](Cc2ccccc2)N1CCc1ccc(F)cc1`, the superoxide response (% of plate mean) was 98.7% (inactive). In the case of `COc1ccc(-c2nonc2NC(=O)c2oc3ccc(F)cc3c2C)cc1OC`, the superoxide response (% of plate mean) is reported as 80.1% (inactive). With `Cc1c(NC(=O)CSCc2ccccc2)cccc1C(=O)O` the superoxide response (% of plate mean) was 116% (inactive). In the case of `CCc1cc(-c2n[nH]c(=S)n2CC(C)C)cs1`, the superoxide response (% of plate mean) is reported as 87.8% (inactive). With `O=C(CCS(=O)(=O)c1ccc2c(c1)NC(=O)CS2)NCc1ccccc1Cl` the superoxide response (% of plate mean) was 110% (inactive). With `O=C(NC1CCC(O)CC1)c1ccc(S(=O)(=O)NCc2ccco2)cc1` (stereo not given) the superoxide response (% of plate mean) was 102% (inactive). With `O=S(=O)(NCCCCCCNS(=O)(=O)c1c(F)cccc1F)c1ccc2c(c1)OCCO2` the superoxide response (% of plate mean) was 104% (inactive). For `C/C(=N\NS(=O)(=O)c1cccc([N+](=O)[O-])c1)c1cc2ccccc2o1`, the superoxide response (% of plate mean) was 107% (inactive). In the case of `Cc1csc2ncc(C(=O)N(Cc3ccccc3)c3ccccn3)c(=O)n12`, the superoxide response (% of plate mean) is reported as 92.8% (inactive). With `O=C(CSCc1ccccc1)Nc1ccccc1` the superoxide response (% of plate mean) was 42.6% (active). With `Cc1cc(OCc2cc(C(=O)NCc3cc(C(C)C)no3)no2)cc(C)c1Cl` the superoxide response (% of plate mean) was 111% (inactive). For `COc1cc(NC(=O)C2=C(C)OCCS2)c(Cl)cc1C(=O)NCCN1CCN(C)CC1`, the superoxide response (% of plate mean) was 99.2% (inactive). For `Cc1ccc(-n2cnc3ncnc(-c4ccccc4)c32)cc1`, the superoxide response (% of plate mean) was 108% (inactive). For `CCCCNC(=O)C1CCCN(S(=O)(=O)c2ccc(S(=O)(=O)NCC(C)C)cc2)C1` (stereo not given), the superoxide response (% of plate mean) was 102% (inactive). In the case of `CCCC(NC(=O)c1ccco1)c1nc2ccccc2[nH]1` (stereo not given), the superoxide response (% of plate mean) is reported as 103% (inactive). With `COc1ccc([N+](=O)[O-])cc1-c1nc2ccccc2nc1-c1ccccc1` the superoxide response (% of plate mean) was 99.1% (inactive).
